Shown is part of a subset that was picked to be rich in hits.
DAT uptake mod – changed hDAT dopamine uptake under cocaine IC80, either direction, primary screen, cocaine antagonist project, cell-based, LLC-PK1 hDAT, [14C]-dopamine uptake, MLSMR; hit rate 1.3% among 110,000; LLC-PK1 hDAT cells, [14C]-dopamine uptake with cocaine IC80; actives deviate in either direction; AID 449768, 2010; B-score at 10 µM; Sodium-dependent dopamine transporter (Homo sapiens), Q01959;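 active = Z score or B-score, a plate-position-corrected score, falls beyond the plate's 99.7% confidence bounds, in either direction; inactive = both scores lie inside the 99.7% bounds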;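 note: scored against the spread of the other compound wells on the same plate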
BAP1 inh – inhibitors of BAP1 deubiquitinase, primary screen, biochemical, Ub-AMC fluorescence, kinetic | Ubiquitin carboxyl-terminal hydrolase BAP1 (Homo sapiens), Q92560 | recombinant BAP1, Ub-AMC hydrolysis fluorescence kinetic; active compounds read low | calls only at 20 µM | hit rate 0.48% among 72,000 | AID 436, 2006;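 active = activity remaining at or below 50% of control, provided the compound also passes the data quality filters; inactive = the rest, including low values that fail the filters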;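 note: 100% = DMSO wells rate and 0% = substrate alone blank rate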
Target sequence (Q92560 whole entry, looked up): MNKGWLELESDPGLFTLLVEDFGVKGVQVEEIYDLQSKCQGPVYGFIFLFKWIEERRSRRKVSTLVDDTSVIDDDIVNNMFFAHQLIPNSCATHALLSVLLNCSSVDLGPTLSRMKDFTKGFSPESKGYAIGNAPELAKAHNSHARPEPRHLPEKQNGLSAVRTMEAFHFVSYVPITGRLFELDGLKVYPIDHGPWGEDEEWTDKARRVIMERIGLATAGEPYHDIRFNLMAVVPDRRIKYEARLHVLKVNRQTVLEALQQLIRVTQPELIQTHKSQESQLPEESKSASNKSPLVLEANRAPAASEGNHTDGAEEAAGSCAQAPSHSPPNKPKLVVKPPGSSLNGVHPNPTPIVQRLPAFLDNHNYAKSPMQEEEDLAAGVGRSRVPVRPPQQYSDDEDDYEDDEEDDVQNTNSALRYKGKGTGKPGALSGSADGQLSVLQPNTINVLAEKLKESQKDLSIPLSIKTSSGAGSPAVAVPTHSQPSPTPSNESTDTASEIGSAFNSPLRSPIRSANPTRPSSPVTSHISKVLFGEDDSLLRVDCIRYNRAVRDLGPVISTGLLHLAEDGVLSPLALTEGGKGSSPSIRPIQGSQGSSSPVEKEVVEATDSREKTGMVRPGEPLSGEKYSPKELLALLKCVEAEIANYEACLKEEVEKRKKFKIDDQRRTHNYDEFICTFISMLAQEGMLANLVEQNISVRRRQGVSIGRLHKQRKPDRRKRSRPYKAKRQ
D1 mod – D1 CRE-luciferase signal change, two-sided – cell-based, HEK293 D1, dopamine EC30, D1 allosteric modulator project, primary screen; D(1A) dopamine receptor (Homo sapiens), P21728; dopamine EC30 potentiation; actives deviate in either direction; B-score at 10 µM; hit rate 5.9% among 58,000;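 active = luminescence count or its row- and column-corrected plate score outside the 99.7% band of the plate's sample wells, on either side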
D1 mod confirm – D1 receptor positive allosteric modulators, retest, confirmation, cell-based, HEK293 D1, CRE-luciferase, duplicate; luminescence at 10 µM; hit rate 88% among 2,200; dopamine EC30 potentiation; active compounds read high; shares compounds with D1 mod; AID 642, 2007;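 active = luminescence in either of two replicates above the same-plate mean plus 3 SD of the low-dose dopamine control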
D1 ag no DA – D1 receptor agonism without dopamine, confirmation, mechanism study for D1 allosteric modulator project, cell-based, HEK293 D1, CRE-luciferase, secondary assay 1. shares compounds with D1 mod. luminescence, no dopamine; active compounds read high. luminescence at 10 µM. hit rate 0.8% among 1,900. AID 646, 2007; in the data active = luminescence above about 3900
Isoprot counter – counter-screen for D1 modulators: isoproterenol response in HEK293 cells; shares compounds with D1 mod; HEK293 D1 CRE-luciferase, isoproterenol EC30 counter-screen; active compounds read high; luminescence at 10 µM; hit rate 63% among 2,200;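 active = luminescence in either replicate above plate mean of wells with a partly effective reference agonist dose plus 3 SD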;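 note: isoproterenol raises cAMP through native beta-adrenoceptor Gs so signal bypasses D1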
Active calls of the source: *; i = inactive; nt = no result shown.

SMILES | DAT uptake mod | BAP1 inh | D1 mod | D1 mod confirm | D1 ag no DA | Isoprot counter
COC(=O)c1cn(-c2ccccc2)nc1C(=O)OC | 1.28 | i | 18.3* | 20700* | 1688 | 4544*
Cc1cc(C(=O)Nc2ccc(S(=O)(=O)Nc3onc(C)c3C)cc2)c(C)o1 | 0.404 | i | 2.93* | 8272* | 1556 | 2872*
Cc1cccc(-c2cc3nc4c(c(N5CCCC(O)C5)n3n2)CCC4)c1 (centres undefined) | 3.4* | i | 8.44* | 18448* | 1604 | 6432*
CC(=O)Nc1ccc(Oc2cc(C#N)c(C#N)cc2N2CCOCC2)cc1 | 0.496 | nt | nt | nt | nt | nt
Cc1ccc2nc(NCC(=O)O)nc(-c3ccccc3)c2c1 | 0.0777 | nt | nt | nt | nt | nt
COC(=O)c1cc(OC)c(OC)cc1N=CC1=C(O)CC(C)(C)CC1=O | 0.0189 | i | 4.1* | 9648* | 1564 | 4512*
CC1(C)CC(=O)C2=C(C1)Nc1cc3c(cc1C2c1ccc(F)cc1)OCO3 (centres undefined) | -0.196 | nt | nt | nt | nt | nt
O=C(Nc1ccc2c(c1)OCO2)c1cccc(F)c1 | 1.35 | i | 0.233 | nt | nt | nt
CCOC(=O)c1c(C)nc2c(C)cccn12 | -0.0121 | nt | nt | nt | nt | nt
CCOc1ccc(-c2nc(-c3cccnc3)no2)cc1 | 0.159 | nt | nt | nt | nt | nt
Cc1cc(C)c(C)c(C(=O)c2ccc(Cl)cc2)c1C | nt | i | nt | nt | nt | nt
Cn1c(=O)c2c(SCc3cccc(C(F)(F)F)c3)nc(-c3ccco3)nc2n(C)c1=O | -0.0101 | nt | -0.24 | nt | nt | nt
CC1CCC(C(=O)Oc2ccc(Br)cc2)CC1 (centres undefined) | nt | i | nt | nt | nt | nt
COCCCNC(=O)c1ccc(N(C)S(=O)(=O)c2ccc(OC)cc2)cc1 | 1 | i | -0.355 | nt | nt | nt
Cc1ccc(C(C)(C)C)c(OCC(=O)Nc2ccc(C(=O)O)cc2)c1 | nt | i | nt | nt | nt | nt
N#CCSc1nnc(CNc2cccc(Cl)c2)o1 | -0.685 | i | 3.97* | 4760 | nt | 2620
COc1ccc(NC(=O)C2CCCN2c2ccc(OC)c(OC)c2)cc1OC (centres undefined) | -0.706 | nt | 6.04* | 15612* | 1544 | 4296*
C=CCn1c(NCCO)nc2sc3c(c2c1=O)CCC3 | -0.0189 | i | 10.8* | 6332 | 1628 | 2524
Cc1cc2c(cc(C(=O)OCC(=O)NCc3cccs3)n2C(C)C)o1 | -0.382 | i | 10.5* | 7700* | 1632 | 4620*
Cc1nc(C)c(-c2csc(NCc3ccco3)n2)s1 | -1.27 | i | 2.68 | nt | nt | nt
CCc1cc(=O)oc2cc3oc(C)c(C)c3cc12 | -0.383 | i | 4.46* | 5904 | 1888 | 2772
N#CCSc1nnc(CNc2ccc(F)cc2)o1 | -0.839 | nt | nt | nt | nt | nt
O=C(NCCCN1CCOCC1)c1nn2c(c1Cl)NC(c1ccco1)CC2C(F)(F)F (centres undefined) | nt | i | nt | nt | nt | nt
Cc1cccc(NC2=C(Cl)C(=O)N(c3ccc(C)cc3C)C2=O)c1 | nt | i | nt | nt | nt | nt
CC1=C(C(=O)Nc2cccc(C)c2C)C(c2ccc(C)cc2)NC(=S)N1 (centres undefined) | nt | i | nt | nt | nt | nt
SMILES | DAT uptake mod | BAP1 inh | D1 mod | D1 mod confirm | D1 ag no DA | Isoprot counter
COc1cccc(C2=CC(c3cccs3)n3nnnc3N2)c1 (centres undefined) | -0.0105 | nt | nt | nt | nt | nt
CCn1c(SCc2nnc(-c3ccccc3)o2)nnc1-c1ccc(S(=O)(=O)N2CCCC2)cc1 | 0.0121 | i | -1.47 | nt | nt | nt
CC1CCCN(c2nc3nonc3nc2N2CCCC(C)C2)C1 (centres undefined) | -0.696 | nt | nt | nt | nt | nt
COc1cccc(C=Nc2cccc(NC(=O)c3ccc(F)cc3)c2)c1O | nt | i | nt | nt | nt | nt
N#Cc1c(N)nc(SCC(=O)NC2CCCCC2)c(C#N)c1-c1ccc(Cl)cc1 | 0.342 | i | 0.382 | nt | nt | nt
COC(=O)c1oc2ccc(Br)cc2c1NC(=O)c1ccccc1 | 0.333 | i | 0.657 | nt | nt | nt
CC(=O)Oc1cccc(C2C3=C(CC(C)(C)CC3=O)Nc3ccccc3N2C(=O)c2ccccc2)c1 (centres undefined) | nt | i | nt | nt | nt | nt
Cc1ccc2oc(-c3ccc(NC(=O)c4ccccc4C)c(C)c3)nc2c1 | nt | i | nt | nt | nt | nt
COc1ccc(Cn2nnc3c(=O)[nH]c(C4CCCN(C(=O)c5ccccc5)C4)nc32)cc1 (centres undefined) | 2.16 | i | 4.32* | 10456* | 1612 | 3008
Cc1cccc(C)c1Nc1nnc(SCc2cc([N+](=O)[O-])cc3c2OCOC3)s1 | -0.566 | nt | nt | nt | nt | nt
O=C(NNc1ccc(C2CCCCC2)cc1)C(O)(c1ccccc1)c1cccs1 (centres undefined) | 0.941 | nt | nt | nt | nt | nt
C=C(C)COc1ccc(-c2ncncc2Oc2ccc(OC)cc2)c(O)c1 | 0.544 | i | -1.78 | nt | nt | nt
COc1ccccc1-c1noc(-c2ccncc2)n1 | 1.36 | i | -0.125 | nt | nt | nt
CCC(C)NC(=O)CS(=O)Cc1nc(-c2cccc(C)c2)oc1C (centres undefined) | -0.414 | i | 4.54* | 5396 | 1376 | 2376
O=c1[nH]c(C2CCCN(S(=O)(=O)c3ccccc3)C2)nc2c1nnn2Cc1ccccc1F (centres undefined) | -1.05 | i | 6.79* | 12364* | 1664 | 5108*
O=c1[nH]c(C2CCCN(S(=O)(=O)c3ccccc3)C2)nc2c1nnn2Cc1ccccc1 (centres undefined) | -0.448 | i | 4.22* | 10532* | nt | 3344*
O=c1[nH]c(=O)n(C2CCCO2)cc1F (centres undefined) | -0.522 | nt | nt | nt | nt | nt
CS(=O)(=O)N(CC(=O)Nc1ccc2c(c1)OCCO2)Cc1ccccc1 | 0.448 | i | -0.311 | nt | nt | nt
CSc1ncc(Cl)c(C(=O)NCc2ccc3c(c2)OCO3)n1 | -1.24 | i | 12* | 16252* | 1504 | 3100*
CCOC(=O)c1sc2nc(C(C)C)c3c(c2c1N)CC(C)(C)OC3 | -0.958 | nt | nt | nt | nt | nt
CCOC(=O)c1c(C)nc2sccn12 | -0.0511 | i | 2.61* | 12992* | 1936 | 2928
CSc1nc(SCC(=O)NCc2ccco2)c2c3c(sc2n1)CN(C)CC3 | -0.784 | nt | -0.00247 | nt | nt | nt
COc1ccc(C2c3sc(=O)[nH]c3SC3C4CCC(C4)C23)cc1 (centres undefined) | 0.312 | nt | 15.8* | 27840* | 1724 | 4476*
O=C(Nc1ccccn1)C(O)c1ccccc1 (centres undefined) | nt | i | nt | nt | nt | nt
CCOC(=O)c1nnc(-c2ccc(C)cc2)nc1Oc1ccccc1Cl | -0.139 | nt | nt | nt | nt | nt
Cc1nc(N2CCCCC2)c2sc(=S)n(C)c2n1 | -0.926 | i | 8.21* | 12412* | 27240* | 3224*
CC(O)c1ccc(NC(=O)c2cnn3c2NC(c2ccco2)CC3C(F)(F)F)cc1 (centres undefined) | nt | i | nt | nt | nt | nt
CCCCCCCC/C=C\CCCCCCCC(=O)O | -0.00169 | nt | nt | nt | nt | nt
COc1cc(OC)c2c(-c3ccccc3)cc(=O)oc2c1C(CCN1CCCCC1)c1ccc2c(c1)OCO2 (centres undefined) | 0.488 | nt | nt | nt | nt | nt
O=S(=O)(Nc1ccc(-c2nc3cccnc3s2)cc1)c1cccs1 | 0.453 | nt | 8.5* | 19148* | 1852 | 3344*

Screens (PubChem)
